In PubChem BioAssay AID1159580 (chemical genetic matrix, 2015):
Hit rate of the full screen: of about 5,500 compounds, about 2,000 (36%) were called active. Another 18% or so got no clear call; they are omitted. No stated cut-off is given here; in the data, active means normalized growth mostly below about 0.91 (no sharp cut-off); inconclusive means no clear call, values can overlap the other calls; inactive means mostly above about 0.92. Some of the results follow.

Assay: chemical genetic growth profiling, strain panel (AID 1159580);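 further: tested at 20 µM; growth read once vehicle control cultures reached saturation at 30 °C; 1 = growth at the plate median or of vehicle wells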
Settings: growth OD
[1] = S. cerevisiae deletion strains, locus YAL040C, strain CLN3, stronger effect = lower value
[2] = S. cerevisiae deletion strains, locus YDR150W, strain NUM1, stronger effect = lower value
[3] = S. cerevisiae deletion strains, locus YER002W, strain NOP16, stronger effect = lower value
[4] = S. cerevisiae deletion strains, locus YGR078C, strain PAC10, stronger effect = lower value
[5] = S. cerevisiae deletion strains, locus YMR263W, strain SAP30, stronger effect = lower value
[6] = S. cerevisiae deletion strains, locus YNL153C, strain GIM3, stronger effect = lower value
[7] = S. cerevisiae deletion strains, locus YNL175C, strain NOP13, stronger effect = lower value
[8] = S. cerevisiae deletion strains, locus YNL197C, strain WHI3, stronger effect = lower value
[9] = S. cerevisiae deletion strains, locus YNL224C, strain SQS1, stronger effect = lower value
[10] = S. cerevisiae deletion strains, locus YOR083W, strain WHI5 (second series), stronger effect = lower value
[11] = S. cerevisiae deletion strains, locus YPL055C, strain LGE1, stronger effect = lower value
[12] = S. cerevisiae deletion strains, locus YBR229C, strain ROT2, stronger effect = lower value
[13] = S. cerevisiae deletion strains, locus YDL101C, strain DUN1, stronger effect = lower value
[14] = S. cerevisiae deletion strains, locus YEL061C, strain CIN8, stronger effect = lower value
[15] = S. cerevisiae deletion strains, locus YHR030C, strain SLT2, stronger effect = lower value
[16] = S. cerevisiae deletion strains, locus YJR043C, strain POL32, stronger effect = lower value
[17] = S. cerevisiae deletion strains, locus YJR075W, strain HOC1, stronger effect = lower value
[18] = S. cerevisiae deletion strains, locus YKL190W, strain CNB1, stronger effect = lower value
[19] = S. cerevisiae deletion strains, locus YLR039C, strain RIC1, stronger effect = lower value
[20] = S. cerevisiae deletion strains, locus YLR262C, strain YPT6, stronger effect = lower value
[21] = S. cerevisiae deletion strains, locus YPL241C, strain CIN2, stronger effect = lower value

Measured: normalized growth

CC[N+](CC)(CC)CC(=O)Nc1c(C)cccc1C
inactive: [1] 0.958 | S. cerevisiae deletion strains, locus YCL061C, strain MRC1 (second series), stronger effect = lower value 0.999 | [2] 1 | S. cerevisiae deletion strains, locus YDR363W, strain ESC2, stronger effect = lower value 1.02 | [3] 1.01 | [4] 1.02 | S. cerevisiae deletion strains, locus YGR229C, strain SMI1, stronger effect = lower value 1 | [5] 1 | S. cerevisiae deletion strains, locus YNL128W, strain TEP1, stronger effect = lower value 1.01 | [6] 0.995 | [7] 1 | [8] 1.01 | [9] 0.999 | [10] 0.999 | [11] 1.01

CN1C2CCC1CC(=NO)C2
inactive: S. cerevisiae deletion strains, locus YAL013W, strain DEP1, stronger effect = lower value 0.993 | [12] 0.982 | [13] 1.02 | [2] 0.991 | [14] 0.997 | [4] 1 | [15] 1.07 | S. cerevisiae deletion strains, locus YHR087W, strain rtc3, stronger effect = lower value 0.993 | S. cerevisiae deletion strains, locus YJL187C, strain SWE1, stronger effect = lower value 0.989 | [16] 0.986 | [17] 0.984 | [18] 0.994 | [19] 0.998 | S. cerevisiae deletion strains, locus YLR058C, strain SHM2 (second series), stronger effect = lower value 0.983 | S. cerevisiae deletion strains, locus YLR085C, strain ARP6, stronger effect = lower value 1.02 | [20] 0.997 | S. cerevisiae deletion strains, locus YML094W, strain GIM5, stronger effect = lower value 1.01 | S. cerevisiae deletion strains, locus YMR219W, strain ESC1, stronger effect = lower value 1.01 | [5] 0.986 | [6] 1.03 | S. cerevisiae deletion strains, locus YNL298W, strain CLA4 (second series), stronger effect = lower value 1.03 | S. cerevisiae deletion strains, locus YNL322C, strain KRE1, stronger effect = lower value 1 | S. cerevisiae deletion strains, locus YNR030W, strain Alg12, stronger effect = lower value 0.986 | [11] 0.984 | [21] 0.975 | S. cerevisiae deletion strains, locus YPR135W, strain CTF4, stronger effect = lower value 1.03

CO[C@@]1(NC(=O)CSCC#N)C(=O)N2C(C(=O)O)=C(CSc3nnnn3C)CS[C@@H]21
inactive: [1] 1.01 | [3] 0.986 | [4] 1 | [17] 1 | [7] 0.995 | [8] 1 | [9] 1 | [10] 1 | [21] 1

Cc1occc(=O)c1/C=C/O
inactive: S. cerevisiae deletion strains, locus YBR021W, strain FUR4, stronger effect = lower value 0.994 | [12] 1 | S. cerevisiae deletion strains, locus YCL029C, strain bik1, stronger effect = lower value 1.02 | S. cerevisiae deletion strains, locus YDL035C, strain GPR1, stronger effect = lower value 0.999 | S. cerevisiae deletion strains, locus YDL074C, strain BRE1, stronger effect = lower value 1.01 | [13] 1 | S. cerevisiae deletion strains, locus YDL134C, strain PPH21, stronger effect = lower value 0.997 | S. cerevisiae deletion strains, locus YDL185W, strain tfp1, stronger effect = lower value 1.03 | S. cerevisiae deletion strains, locus YDL192W, strain arf1, stronger effect = lower value 1.02 | S. cerevisiae deletion strains, locus YDR101C, strain arx1, stronger effect = lower value 0.989 | [2] 0.999 | S. cerevisiae deletion strains, locus YDR162C, strain NBP2, stronger effect = lower value 0.991 | S. cerevisiae deletion strains, locus YDR318W, strain mcm21, stronger effect = lower value 1.01 | S. cerevisiae deletion strains, locus YDR388W, stronger effect = lower value 1.01 | S. cerevisiae deletion strains, locus YDR502C, strain sam2, stronger effect = lower value 0.995 | [14] 1 | S. cerevisiae deletion strains, locus YER110C, stronger effect = lower value 1.02 | S. cerevisiae deletion strains, locus YER155C, strain BEM2, stronger effect = lower value 0.996 | S. cerevisiae deletion strains, locus YER167W, strain BCK2, stronger effect = lower value 0.996 | S. cerevisiae deletion strains, locus YGL078C, strain dbp3, stronger effect = lower value 1.03 | S. cerevisiae deletion strains, locus YGL086W, strain mad1, stronger effect = lower value 0.989 | S. cerevisiae deletion strains, locus YGL248W, strain PDE1, stronger effect = lower value 0.995 | [4] 0.996 | S. cerevisiae deletion strains, locus YGR135W, strain pre9, stronger effect = lower value 1.02 | S. cerevisiae deletion strains, locus YGR252W, strain gcn5, stronger effect = lower value 0.985 | [15] 1 | S. cerevisiae deletion strains, locus YHR079C, strain IRE1 (second series), stronger effect = lower value 1.02 | S. cerevisiae deletion strains, locus YHR094C, strain hxt1, stronger effect = lower value 1.01 | S. cerevisiae deletion strains, locus YHR129C, strain ARP1, stronger effect = lower value 1 | S. cerevisiae deletion strains, locus YHR200W, strain rpn10, stronger effect = lower value 1.01 | S. cerevisiae deletion strains, locus YIL066C, strain RNR3, stronger effect = lower value 1 | S. cerevisiae deletion strains, locus YIL073C, strain SPO22, stronger effect = lower value 1.03 | S. cerevisiae deletion strains, locus YIL125W, strain kgd1, stronger effect = lower value 1.01 | S. cerevisiae deletion strains, locus YIR030C, strain dcg1, stronger effect = lower value 1.01 | S. cerevisiae deletion strains, locus YJL095W, strain BCK1, stronger effect = lower value 0.989 | S. cerevisiae deletion strains, locus YJL134W, strain LCB3, stronger effect = lower value 1.01 | S. cerevisiae deletion strains, locus YJL168C, strain set2, stronger effect = lower value 1.01 | S. cerevisiae deletion strains, locus YJL187C, strain SWE1 (second series), stronger effect = lower value 0.998 | [16] 0.991 | [17] 0.995 | S. cerevisiae deletion strains, locus YKL009W, strain mrt4, stronger effect = lower value 1.01 | S. cerevisiae deletion strains, locus YKL068W, stronger effect = lower value 1.01 | S. cerevisiae deletion strains, locus YKL085W, strain MDH1 (second series), stronger effect = lower value 1.02 | S. cerevisiae deletion strains, locus YKL085W, strain MDH1, stronger effect = lower value 1.02 | [18] 1.01 | S. cerevisiae deletion strains, locus YKR001C, strain vps1, stronger effect = lower value 1.01 | [19] 1.02 | S. cerevisiae deletion strains, locus YLR058C, strain SHM2, stronger effect = lower value 1 | S. cerevisiae deletion strains, locus YLR102C, strain apc9, stronger effect = lower value 1.01 | [20] 1.07 | S. cerevisiae deletion strains, locus YLR268W, strain sec22, stronger effect = lower value 1.01 | S. cerevisiae deletion strains, locus YLR330W, strain CHS5, stronger effect = lower value 1 | S. cerevisiae deletion strains, locus YLR342W, strain FKS1 (second series), stronger effect = lower value 1.01 | S. cerevisiae deletion strains, locus YLR371W, strain rom2, stronger effect = lower value 1.02 | S. cerevisiae deletion strains, locus YLR418C, strain cdc73, stronger effect = lower value 0.977 | S. cerevisiae deletion strains, locus YML016C, strain PPZ1, stronger effect = lower value 1 | S. cerevisiae deletion strains, locus YML032C, strain rad52, stronger effect = lower value 1.01 | S. cerevisiae deletion strains, locus YML124C, strain tub3, stronger effect = lower value 1.01 | S. cerevisiae deletion strains, locus YMR078C, strain ctf18, stronger effect = lower value 1 | S. cerevisiae deletion strains, locus YMR223W, strain ubp8, stronger effect = lower value 0.997 | [5] 0.999 | S. cerevisiae deletion strains, locus YMR307W, strain GAS1, stronger effect = lower value 1.02 | S. cerevisiae deletion strains, locus YNL067W, strain RPL9B, stronger effect = lower value 0.993 | [6] 0.994 | S. cerevisiae deletion strains, locus YNL233W, strain BNI4, stronger effect = lower value 0.974 | S. cerevisiae deletion strains, locus YNL250W, strain rad50, stronger effect = lower value 1.01 | S. cerevisiae deletion strains, locus YNL271C, strain bni1, stronger effect = lower value 1.04 | S. cerevisiae deletion strains, locus YNL298W, strain CLA4, stronger effect = lower value 1.02 | S. cerevisiae deletion strains, locus YNL307C, strain MCK1, stronger effect = lower value 1.02 | S. cerevisiae deletion strains, locus YNR052C, strain pop2, stronger effect = lower value 1.01 | S. cerevisiae deletion strains, locus YOL006C, strain TOP1, stronger effect = lower value 0.981 | S. cerevisiae deletion strains, locus YOL012C, strain htz1 0.887 | S. cerevisiae deletion strains, locus YOL147C, strain pex11, stronger effect = lower value 1.01 | S. cerevisiae deletion strains, locus YOR061W, strain CKA2, stronger effect = lower value 1.01 | S. cerevisiae deletion strains, locus YOR069W, strain VPS5, stronger effect = lower value 1 | S. cerevisiae deletion strains, locus YOR136W, strain idh2, stronger effect = lower value 1.02 | S. cerevisiae deletion strains, locus YOR144C, strain elg1, stronger effect = lower value 1.01 | S. cerevisiae deletion strains, locus YOR184W, strain ser1, stronger effect = lower value 1 | S. cerevisiae deletion strains, locus YOR316C, strain cot1, stronger effect = lower value 1.03 | [21] 1 | S. cerevisiae deletion strains, locus YPR119W, strain clb2, stronger effect = lower value 1.02 | S. cerevisiae deletion strains, locus YPR141C, strain kar3, stronger effect = lower value 1.02 | S. cerevisiae deletion strains, locus YPR163C, strain tif3, stronger effect = lower value 0.994 | S. cerevisiae deletion strains, locus YPR167C, strain met16, stronger effect = lower value 1.02 | S. cerevisiae deletion strains, strain wtn01, stronger effect = lower value 1.03 | S. cerevisiae strains, strain wild type, stronger effect = lower value 1.01
